Test results taken from publication PMC4336329 (PLoS ONE, 2015).
Hit rate of the full screen: of about 310,000 compounds, about 2,200 (0.71%) showed an effect of 50% or more. Effects have a minus sign here. Shown is part of a subset that was picked to be rich in strong results.

Each compound was assayed against human ether-à-go-go-related gene (hERG) potassium channel (human, UniProt Q12809) (assay: primary screen, population patch clamp on CHO cells stably expressing hERG; higher = less effect of the substance).
Chain of human ether-à-go-go-related gene (hERG) potassium channel (Q12809 whole entry, looked up): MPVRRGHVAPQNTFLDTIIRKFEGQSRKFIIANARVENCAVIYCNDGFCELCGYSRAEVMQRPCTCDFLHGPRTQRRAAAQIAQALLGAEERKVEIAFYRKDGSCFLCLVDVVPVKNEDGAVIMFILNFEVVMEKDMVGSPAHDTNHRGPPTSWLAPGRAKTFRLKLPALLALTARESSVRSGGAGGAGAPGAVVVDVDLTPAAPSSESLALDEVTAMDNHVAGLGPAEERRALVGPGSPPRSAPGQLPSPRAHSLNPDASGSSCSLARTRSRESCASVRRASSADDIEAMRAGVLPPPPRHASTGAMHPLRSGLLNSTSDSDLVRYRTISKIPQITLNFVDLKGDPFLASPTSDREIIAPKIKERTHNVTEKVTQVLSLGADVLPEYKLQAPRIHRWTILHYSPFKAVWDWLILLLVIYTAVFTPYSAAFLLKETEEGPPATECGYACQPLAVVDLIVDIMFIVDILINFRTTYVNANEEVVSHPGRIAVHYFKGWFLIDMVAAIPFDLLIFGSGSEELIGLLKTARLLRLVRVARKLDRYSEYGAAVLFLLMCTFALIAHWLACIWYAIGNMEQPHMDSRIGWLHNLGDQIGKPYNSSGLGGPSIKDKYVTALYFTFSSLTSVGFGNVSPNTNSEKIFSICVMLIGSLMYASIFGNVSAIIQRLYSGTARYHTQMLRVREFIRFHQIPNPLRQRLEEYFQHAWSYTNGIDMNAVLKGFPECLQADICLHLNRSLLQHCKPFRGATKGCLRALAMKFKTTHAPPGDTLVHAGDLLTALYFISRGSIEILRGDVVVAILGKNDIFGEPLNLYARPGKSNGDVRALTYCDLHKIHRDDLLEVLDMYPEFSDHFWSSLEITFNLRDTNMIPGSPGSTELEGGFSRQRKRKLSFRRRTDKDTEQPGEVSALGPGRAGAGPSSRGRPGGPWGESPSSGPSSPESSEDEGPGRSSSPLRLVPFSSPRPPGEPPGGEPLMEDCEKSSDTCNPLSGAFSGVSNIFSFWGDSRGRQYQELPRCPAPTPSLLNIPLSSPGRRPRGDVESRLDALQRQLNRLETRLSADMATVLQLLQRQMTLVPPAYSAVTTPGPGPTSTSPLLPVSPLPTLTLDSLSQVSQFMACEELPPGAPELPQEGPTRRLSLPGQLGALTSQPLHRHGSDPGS

Point of comparison: `O=[N+]([O-])c1ccc(N2CCN(c3ccc(F)cc3)CC2)cc1`, “hERG current change (%, negative = inhibition) at 1uM” value 5.71%. Against it:
- O=C(Cn1nnc2ccccc21)N1CCCCC1 — lower, 2.74%
- O=C(Nc1ccc(N2CCN(C(=O)c3cccs3)CC2)cc1)c1ccc([N+](=O)[O-])o1 — lower, -15.8%
- O=C(CN1CCN(C(=O)c2ccco2)CC1)Nc1ccc(Br)cc1 — higher, 10.5%
- O=C(Nc1ccc(N2CCN(C(=O)c3cccs3)CC2)cc1)c1ccco1 — higher, 17.4%
- O=C(CN1CCN(C(=O)c2cccs2)CC1)Nc1ccc(Br)cc1 — lower, -68.2%
- O=C(CN1CCN(Cc2ccccc2)CC1)Nc1ccc(Br)cc1 — lower, -48.3%
- O=C(CN1CCN(C(=O)c2ccccc2F)CC1)Nc1ccc(Br)cc1 — lower, -56.5%
- O=C(NCCN1CCN(C(=O)c2cccs2)CC1)C(=O)Nc1ccc(Br)cc1 — lower, -44.8%
- CCC(=O)Nc1ccc(N2CCN(C(=O)c3cccs3)CC2)cc1 — lower, 3.02%
- O=C(Nc1ccc(N2CCN(C(=O)c3cccs3)CC2)cc1)c1ccc(Br)o1 — lower, -52.7%
- Cc1ccc(NC(=O)c2ccc3ccccc3n2)cc1S(=O)(=O)N1CCOCC1 — higher, 14%
- CCOP1(=S)Oc2cc3c(cc2C(C(=O)OC)(C(F)(F)F)O1)OCO3 (centres unmarked) — lower, 5.27%
- Cn1c(=O)n(C)c2cc(N3CCCC3)c(NC(=O)c3cccc(F)c3)cc21 — higher, 10.3%
- CCCOc1ccc(C2=CSC3=NCCN23)cc1.Cl — lower, -0.939%
- Br.CCc1ccc(C2=CSC3=NCCN23)cc1 — lower, 1.72%
- Br.Cc1ccc(C2=CSC3=NCCN23)cc1 — higher, 11.3%
- O=[N+]([O-])c1ccc(C2=CSC3=NCCN23)cc1 — lower, -0.955%
- CCOc1ccc(C2=CSC3=NCCN23)cc1[N+](=O)[O-] — lower, -61%
- Br.COc1ccc(C2=CSC3=NCCN23)cc1OC — higher, 7.66%
- CCCOc1ccc(C2=CSC3=NCCN23)cc1[N+](=O)[O-] — lower, -68.4%
- COc1ccc(C2=CSC3=NCCN23)cc1[N+](=O)[O-] — lower, 2.48%
- CCOc1ccc(C2=CSC3=NCCN23)cc1Cl — higher, 10.2%
- CCCOc1ccc(C2=CSC3=NCCN23)cc1Cl — lower, -23.5%
- CCCCOc1ccc(C2=CSC3=NCCN23)cc1[N+](=O)[O-] — lower, -52.1%
- Br.CC(C)Cc1ccc(C2=CSC3=NCCN23)cc1 — lower, -60.9%
- CCCCn1c(N)c(N(CCOC)C(=O)CN2CC=C(c3ccccc3)CC2)c(=O)[nH]c1=O — higher, 10.3%
- O=C(Cn1nnc(-c2ccc(Cl)cc2)n1)NC1CCS(=O)(=O)C1 (centres unmarked) — lower, 0.0052%
- Cc1ccc(Cn2c(N)c(S(=O)(=O)c3cccs3)c3nc4ccccc4nc32)cc1 — lower, 5.35%
- CCn1c(SCC(=O)N/N=C/c2c[nH]c3ccccc23)nnc1-c1ccc(C)cc1 — higher, 9.39%
- O=C1c2ccccc2C(=O)C1c1ccnc2ccccc12 — higher, 11.7%
- Cc1ccccc1N(CC(=O)NCc1ccc2c(c1)OCO2)C(=O)CCC(=O)Nc1ccccn1 — higher, 6.43%
- CCC1(CC)NC(=O)N(CC(=O)Nc2ccc(S(=O)(=O)N3CCOCC3)cc2)C1=O — lower, 3.3%
- O=[N+]([O-])c1ccc(N2CCN(CC3CCCCC3)CC2)cc1 — lower, -23%
- CCN1CCC(N2CCN(c3ccc(F)cc3)CC2)CC1 — higher, 10.6%
- CCC1CCC(N2CCN(c3ccc(F)cc3)CC2)CC1 (centres unmarked) — lower, -2.92%
- O=[N+]([O-])c1ccc(N2CCN(c3ccccc3)CC2)cc1 — higher, 9.45%
- CCN1CCC(N2CCN(c3ccc(Cl)cc3)CC2)CC1 — higher, 10.7%
- CCC1CCC(N2CCN(c3ccc([N+](=O)[O-])cc3)CC2)CC1 (centres unmarked) — lower, -74.5%
- CCCN1CCC(N2CCN(c3ccc([N+](=O)[O-])cc3)CC2)CC1 — lower, -62.7%
- CC1CCC(N2CCN(c3ccc([N+](=O)[O-])cc3)CC2)CC1 (centres unmarked) — lower, -67.8%
- Cc1ccnc(N2C(=O)OC(C)(C)C2(C)O)c1 (centres unmarked) — lower, -0.922%
- C=CCS(=O)(=O)N1CCCC(C(=O)c2cccc(Cl)c2)C1 (centres unmarked) — higher, 14.2%
- O=C(NS(=O)(=O)c1ccccc1)c1ccccc1O — lower, 0.636%
- O=C(NCc1ccc2c(c1)OCO2)c1cc(-c2ccccc2Cl)on1 — higher, 12.4%
- O=C(O)CSC1=NC(=Nc2cccc(Cl)c2)C2(CCCCC2)N1c1ccccc1 — higher, 19.9%
- Cc1cc(OC(C)C(=O)NCc2cccnc2)c2c(C)cc(=O)oc2c1 (centres unmarked) — higher, 9.3%
- Cc1ccccc1CNC(=O)Cc1ccccc1[N+](=O)[O-] — lower, 0.014%
- Cc1c(C(=O)Nc2cccc([N+](=O)[O-])c2)sc2ncn(CC(=O)N3CCOCC3)c(=O)c12 — higher, 14.1%
- CCc1nnc(NC(=O)c2ccc(-c3ccccc3F)o2)s1 — higher, 11.7%
- Cc1cc(C)n(-c2nnc(N3CCN(c4ccccc4)CC3)nn2)n1 — lower, 4.59%
- Cc1cc(N2CCN(c3ccccc3)CC2)nc(-n2nc(C)cc2C)n1 — lower, -51%
- Cc1cc(N2CCC(C)CC2)nc(-n2nc(C)cc2C)n1 — lower, -9.09%
- O=C(Cc1cccc(NC(=O)C2CCCN(C(=O)C3CCC3)C2)c1)Nc1cccc(C(=O)N2CCCC2)c1 (centres unmarked) — higher, 9.32%
- COc1ccc(C(=O)N2N=C(c3cccc(NS(C)(=O)=O)c3)CC2c2cccs2)cc1 (centres unmarked) — lower, -22.1%
- O=C(N/N=C/c1ccc(OC2CSC2)cc1)c1ccccc1 — lower, -0.636%
- Cc1cccc(C(=O)N/N=C/c2ccc(OC3CSC3)cc2)c1 — lower, -59.8%
- COc1cccc(C(=O)N/N=C/c2ccc(OC3CSC3)cc2)c1 — higher, 12.7%
- CN(CC(=O)Nc1ccccc1C(F)(F)F)C(=O)COc1ncnc2sccc12 — higher, 6.31%
- C=CCn1c(SCC(=O)NC(=O)NCC(C)C)nnc1C1CCCCC1 — higher, 13.9%
- O=C(O)CCC(=O)NCc1cn(-c2ccccc2)nc1-c1cccc(Br)c1 — higher, 9.76%
- Cc1ccc(S(=O)(=O)N2CCN(C(=O)c3cc(S(=O)(=O)N(C)C)ccc3N3CCCC3)CC2)cc1 — higher, 13.1%
- O=C(c1cc([N+](=O)[O-])ccc1N1CCOCC1)N1CCN(c2ccccc2)CC1 — higher, 7.19%
- O=C(c1cc([N+](=O)[O-])ccc1Cl)N1CCN(c2ccc([N+](=O)[O-])cc2)CC1 — lower, -58.8%
- Cc1cccc(N2CCN(C(=O)c3cc(S(=O)(=O)N(C)C)ccc3N3CCCC3)CC2)c1C — higher, 5.76%
- O=C(c1cc([N+](=O)[O-])ccc1Cl)N1CCN(c2ccc(F)cc2)CC1 — lower, 0.85%
- O=C(c1cc([N+](=O)[O-])ccc1N1CCOCC1)N1CCN(c2ccc([N+](=O)[O-])cc2)CC1 — lower, -74%
- CN(C)S(=O)(=O)c1ccc(N2CCCC2)c(C(=O)N2CCN(c3ccc([N+](=O)[O-])cc3)CC2)c1 — lower, -84%
- O=C(c1cc([N+](=O)[O-])ccc1Cl)N1CCN(c2ccccc2)CC1 — lower, 4.13%
- O=C(c1cc([N+](=O)[O-])ccc1N1CCOCC1)N1CCOCC1 — higher, 12.4%
- COc1ccc(-c2cc(-c3cccs3)nc(OC)c2C#N)cc1OC — higher, 24.6%
- COc1ccc(CN2CCC(N3CC(C)OC(C)C3)CC2)c(OC)c1OC.O=C(O)C(=O)O (centres unmarked) — lower, 2.62%
- N#Cc1ccccc1CSc1ccc(-c2nc3ccccc3[nH]2)cn1 — higher, 16.2%
- O=C(CSc1ccc(-c2ccccc2)nn1)Nc1ccc2c(c1)OCCO2 — higher, 8.92%
- Cc1nc(C)c(C(=O)Nc2nc3c(C)cccc3s2)o1 — lower, -4.12%
- Cc1ccc([N+](=O)[O-])cc1S(=O)(=O)Nc1ccc(O)c(Sc2ncn[nH]2)c1 — higher, 14.7%
- CCOc1ccc(CCNC(=O)COC(=O)/C=C/c2ccco2)cc1OCC — higher, 15.9%
- CCOc1ccc(CCNC(=O)/C=C/c2ccco2)cc1OCC — lower, -170%
- COc1ccc(CCNC(=O)/C=C/c2ccco2)cc1OC — higher, 5.95%
- O=C(c1ccc(S(=O)(=O)c2cccc(Cl)c2)c([N+](=O)[O-])c1)N1CCN(Cc2ccccc2)CC1 — higher, 15.8%
- COc1cc(C(=S)N2CCOCC2)cc(OC)c1OC(=O)c1ccc([N+](=O)[O-])cc1[N+](=O)[O-] — lower, 5.28%
- COc1cc(C(=S)N2CCOCC2)ccc1OC(=O)c1ccc([N+](=O)[O-])cc1[N+](=O)[O-] — higher, 15.5%
- COc1ccc(C(=S)N2CCOCC2)cc1OC(=O)c1ccc([N+](=O)[O-])cc1[N+](=O)[O-] — lower, -63.1%
- CC1CCc2nc3ccccc3c(C(=O)OCC(=O)NC3CCS(=O)(=O)C3)c2C1 (centres unmarked) — higher, 13%
- CC(=O)Nc1ccc(S(=O)(=O)Nc2ccc(S(=O)(=O)N3CCCC3)cc2)cc1 — lower, 4.58%
- Cc1ccc(C)c(/C=C(\C(=O)O)c2ccc(S(=O)(=O)N3CCCCC3)s2)c1 — higher, 6.97%
